# In PubChem BioAssay (EPA / NIEHS):
# Records with an inconclusive call do not appear. Active and inactive are the calls of the source. Rule for the calls, unless noted: active = hit-call score of the fitted dose curve at least 0.9, where 1 is the maximum; inconclusive = response in the unintended direction; inactive = score below 0.9.
# Legend:
# [1] = target: Retinoic acid receptor RXR-alpha (Homo sapiens) (UniProt P19793); assay: OT_NURR1_NURR1RXRa_1440: Odyssey Thera (OT) 24-hour HEK293T Protein Complementation Assay for Nurr1/retinoid X receptor (RXR) (AID 2283386)
# Sequence of Retinoic acid receptor RXR-alpha (Homo sapiens) (P19793 whole entry, looked up): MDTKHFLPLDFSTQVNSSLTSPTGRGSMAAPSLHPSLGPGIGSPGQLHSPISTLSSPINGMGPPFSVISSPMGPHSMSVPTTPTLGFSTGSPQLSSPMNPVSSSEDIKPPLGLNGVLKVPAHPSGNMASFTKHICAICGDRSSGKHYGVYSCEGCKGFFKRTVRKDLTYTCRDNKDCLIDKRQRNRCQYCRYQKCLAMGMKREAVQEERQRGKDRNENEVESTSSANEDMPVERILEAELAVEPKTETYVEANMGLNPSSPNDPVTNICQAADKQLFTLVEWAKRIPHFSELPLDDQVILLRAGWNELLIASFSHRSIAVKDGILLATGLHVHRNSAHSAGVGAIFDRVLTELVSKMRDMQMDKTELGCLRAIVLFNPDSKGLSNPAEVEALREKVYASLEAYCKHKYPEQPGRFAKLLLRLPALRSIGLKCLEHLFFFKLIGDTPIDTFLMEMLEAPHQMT
# Procedure, shortened: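 Measured as fluorescence from a reconstituted split reporter, this 24 h HEK293T complementation assay scores compound-induced gain of Nurr1/RXRα association relative to DMSO.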
# [2] = target: Peroxisome proliferator-activated receptor gamma (Homo sapiens) (UniProt P37231); assay: OT_PPARg_PPARgSRC1_0480: Odyssey Thera (OT) 8-hour Protein-Complementation Assay for Peroxisome Proliferator-activated Receptor Gamma / SRC-1 Co-activator (AID 2283387);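 note: nuclear to cytoplasmic split Venus YFP fluorescence ratio reporting PPARg SRC-1 interaction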
# Sequence of Peroxisome proliferator-activated receptor gamma (Homo sapiens) (P37231 whole entry, looked up, the tested form may be a part): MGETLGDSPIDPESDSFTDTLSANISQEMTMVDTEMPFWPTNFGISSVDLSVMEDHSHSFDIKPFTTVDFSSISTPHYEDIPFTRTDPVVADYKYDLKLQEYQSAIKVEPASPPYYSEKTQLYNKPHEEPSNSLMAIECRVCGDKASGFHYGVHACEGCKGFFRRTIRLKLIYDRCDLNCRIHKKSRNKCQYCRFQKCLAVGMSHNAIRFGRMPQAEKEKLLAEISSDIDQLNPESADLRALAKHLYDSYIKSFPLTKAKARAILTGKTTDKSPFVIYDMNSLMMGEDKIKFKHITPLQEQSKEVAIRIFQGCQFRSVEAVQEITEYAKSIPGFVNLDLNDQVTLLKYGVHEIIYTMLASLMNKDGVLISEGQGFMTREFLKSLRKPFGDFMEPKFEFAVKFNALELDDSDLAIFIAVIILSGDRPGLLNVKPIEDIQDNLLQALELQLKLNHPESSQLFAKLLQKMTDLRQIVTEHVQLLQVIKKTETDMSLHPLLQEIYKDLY
# Procedure, shortened: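 Protein-fragment complementation in HEK293T: Venus YFP halves (residues 1-158, 159-239, mutated to IFP1/IFP2) fused to PPARg/SRC-1. 8 h exposure; N/C ratio at 488 nm; DMSO negative control.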
# [3] = target: Peroxisome proliferator-activated receptor gamma (Homo sapiens) (UniProt P37231); assay: OT_PPARg_PPARgSRC1_1440: Odyssey Thera (OT) 24-hour Protein-Complementation Assay for Peroxisome Proliferator-activated Receptor Gamma/ SRC-1 Co-activator (AID 2283388);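 note: nuclear to cytoplasmic ratio of reconstituted Venus YFP fluorescence in fixed imaged cells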
# Procedure, shortened: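 Readout: nuclear-to-cytoplasmic 488 nm fluorescence ratio, ≥350 cells per image, 8 images per well, after 24 h compound exposure of HEK293T expressing PPARg/SRC-1 split-YFP fusions. Activity fitted in positive direction against DMSO.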
# [4] = CEETOX_H295R_11DCORT: CeeTox H295R High-throughput Steroidogenesis Assay for 11-Deoxycortisol (11DCORT) (AID 2283432; active = hit-call score of the fitted dose curve at least 0.9, where 1 is the maximum; inactive = score below 0.9;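 for AC50: 11-deoxycortisol secreted into the medium measured by LC-MS/MS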); conditions: actives raise or lower the signal
# Procedure, shortened: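 Adrenal carcinoma line H295R, run per OECD 456 with minor changes, was forskolin-stimulated (10 uM, 48 h) before a 48 h chemical exposure at 0.1% DMSO. Secreted 11-deoxycortisol was quantified by HPLC-MS/MS.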
# [5] = CEETOX_H295R_OHPREG: CeeTox H295R High-throughput Steroidogenesis Assay for OH-Pregnenolone (OHPREG) (AID 2283434; active = hit-call score of the fitted dose curve at least 0.9, where 1 is the maximum; inactive = score below 0.9); conditions: actives raise or lower the signal
# Procedure, shortened: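 H295R cells pre-stimulated 48 h with 10 uM forskolin, then exposed 48 h to chemical in 0.1% DMSO. 17alpha-hydroxypregnenolone in medium quantified by MTBE extraction and HPLC-MS/MS; bidirectional fit versus DMSO, viability checked by MTT.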
# [6] = CEETOX_H295R_OHPROG: CeeTox H295R High-throughput Steroidogenesis Assay for OH-Progesterone (OHPROG) (AID 2283435; active = hit-call score of the fitted dose curve at least 0.9, where 1 is the maximum; inactive = score below 0.9;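 for AC50: human adrenal H295R cells primed 48 h with 10 µM forskolin; 17alpha-hydroxyprogesterone secreted into medium measured by HPLC-MS/MS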); conditions: actives raise or lower the signal
# Procedure, shortened: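 Secreted 17alpha-hydroxyprogesterone is read by tandem MS from media of forskolin-primed H295R cells dosed with chemical for 48 h. Activity is fitted in both directions against DMSO baseline; cytotoxic concentrations are re-tested diluted.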
# [7] = CEETOX_H295R_CORTIC: CeeTox H295R High-throughput Steroidogenesis Assay for Corticosterone (CORTIC) (AID 2283437; active = hit-call score of the fitted dose curve at least 0.9, where 1 is the maximum; inactive = score below 0.9;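 note: corticosterone secreted into medium quantified by mass spectrometry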); conditions: actives raise or lower the signal
# Procedure, shortened: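 H295R adrenal cells prestimulated 48 hours with 10 uM forskolin, then exposed 48 hours to chemical in 0.1% DMSO. Corticosterone in medium measured by HPLC-MS/MS after MTBE extraction; MTT viability in the same wells; bidirectional fit versus DMSO.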
# [8] = CEETOX_H295R_CORTISOL: CeeTox H295R High-throughput Steroidogenesis Assay for Cortisol (AID 2283438; active = hit-call score of the fitted dose curve at least 0.9, where 1 is the maximum; inactive = score below 0.9;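 note: cortisol secreted into medium quantified by LC-MS/MS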); conditions: actives raise or lower the signal
# Procedure, shortened: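 Human adrenocortical H295R cells (passage ≤10) received test chemicals for 48 h after forskolin priming. Secreted cortisol was measured by LC-MS/MS.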
# [9] = CEETOX_H295R_DOC: CeeTox H295R High-throughput Steroidogenesis Assay for DOC (AID 2283439; active = hit-call score of the fitted dose curve at least 0.9, where 1 is the maximum; inactive = score below 0.9); conditions: actives raise or lower the signal
# Procedure, shortened: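 Secreted DOC was quantified from H295R media by HPLC-MS/MS after 48 h chemical exposure following 48 h forskolin (10 uM) prestimulation. Values were fitted in both directions relative to DMSO, the negative control and baseline.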
# [10] = CEETOX_H295R_ESTRADIOL: CeeTox H295R High-throughput Steroidogenesis Assay for Estradiol (AID 2283440; active = hit-call score of the fitted dose curve at least 0.9, where 1 is the maximum; inactive = score below 0.9;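 note: estradiol secreted into medium quantified by LC-MS/MS after dansyl derivatisation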); conditions: actives raise or lower the signal
# Procedure, shortened: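 H295R, 48 h forskolin (10 uM) prestim → 48 h compound, 0.1% DMSO final. Estradiol in medium: MTBE extraction, dansyl chloride derivatization, LC-MS/MS. Fit bidirectional vs DMSO baseline; MTT viability in same wells.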
# [11] = CEETOX_H295R_ESTRONE: CeeTox H295R High-throughput Steroidogenesis Assay for Estrone (AID 2283441; active = hit-call score of the fitted dose curve at least 0.9, where 1 is the maximum; inactive = score below 0.9;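 note: estrone secreted into medium measured by LC-MS/MS after dansyl derivatization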;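 for AC50: human adrenal H295R cells prestimulated with forskolin for two days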); conditions: actives raise or lower the signal
# Procedure, shortened: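 H295R cells; 48 h forskolin (10 uM) prestimulation; 48 h compound exposure, 0.1% DMSO final. Medium estrone: MTBE extraction, dansyl derivatization, HPLC-MS/MS. Bidirectional fit vs DMSO.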
# [12] = CEETOX_H295R_PROG: CeeTox H295R High-throughput Steroidogenesis Assay for Progesterone (PROG) (AID 2283442; active = hit-call score of the fitted dose curve at least 0.9, where 1 is the maximum; inactive = score below 0.9;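 note: human H295R adrenal cells primed with 10 µM forskolin before dosing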); conditions: actives raise or lower the signal
# Procedure, shortened: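 Progesterone read-out: HPLC-MS/MS on MTBE extracts of conditioned medium after 48 h chemical exposure of forskolin-primed (10 uM, 48 h) H295R cells. Gain or loss of signal was fitted relative to DMSO baseline.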
compound,measurement,setting,value
CC(=O)/C=C/C1C(C)=CCCC1(C)C (stereo not drawn),outcome,[1],inactive
same,outcome,[2],inactive
same,outcome,[3],inactive
CC1=CC=C(C(C)C)CC1,outcome,[1],inactive
c1ccc(Nc2cccc3ccccc23)cc1,AC50,[1],82 µM (active)
same,outcome,[2],inactive
same,outcome,[3],inactive
CC(C)(C)C1CCC(=O)CC1,outcome,[1],inactive
same,outcome,[2],inactive
same,outcome,[3],inactive
CCCCCC[C@@H](O)C/C=C\CCCCCCCC(=O)OCC(O)CO (stereo partly drawn),outcome,[1],inactive
same,outcome,[2],inactive
same,outcome,[3],inactive
NC(=O)Nc1ccccc1,outcome,[1],inactive
CC1=NN(c2ccc(S(=O)(=O)O)cc2)C(=O)C1N=Nc1ccccc1 (stereo not drawn),outcome,[1],inactive
same,outcome,[2],inactive
same,outcome,[3],inactive
CCCCCCCO,outcome,[1],inactive
same,outcome,[2],inactive
same,outcome,[3],inactive
CC1(C)[C@@H]2CC[C@@]1(C)C(=O)C2,outcome,[1],inactive
CC(=O)OC(C)c1ccccc1 (stereo not drawn),outcome,[1],inactive
same,outcome,[2],inactive
same,outcome,[3],inactive
CC(CCC(=O)O)(c1ccc(O)cc1)c1ccc(O)cc1,outcome,[1],inactive
same,outcome,[2],inactive
same,outcome,[3],inactive
CCc1cccc(C)c1N,outcome,[1],inactive
same,outcome,[2],inactive
same,outcome,[3],inactive
O=C(O)CC(C(=O)O)S(=O)(=O)O (stereo not drawn),outcome,[1],inactive
same,outcome,[2],inactive
same,outcome,[3],inactive
CCOC(=O)c1ccccc1C,outcome,[1],inactive
same,outcome,[2],inactive
same,outcome,[3],inactive
CC(C)(C)N,outcome,[1],inactive
same,outcome,[2],inactive
same,outcome,[3],inactive
CCCCC(C=O)CC (stereo not drawn),outcome,[1],inactive
same,outcome,[2],inactive
same,outcome,[3],inactive
CCCCC(=O)O,outcome,[1],inactive
same,outcome,[2],inactive
same,outcome,[3],inactive
CCCCCCC=O,outcome,[1],inactive
same,outcome,[2],inactive
same,outcome,[3],inactive
CC(=O)OC1CCCCC1C(C)(C)C (stereo not drawn),outcome,[1],inactive
same,outcome,[2],inactive
same,outcome,[3],inactive
CCCCC(CC)COS(=O)(=O)O (stereo not drawn),outcome,[1],inactive
CCCCCCOC(=O)CCCCC(=O)OCCCCCC,outcome,[1],inactive
same,outcome,[2],inactive
same,outcome,[3],inactive
COc1cc(O)c(C(=O)c2ccccc2)cc1S(=O)(=O)O,outcome,[1],inactive
same,outcome,[2],inactive
same,outcome,[3],inactive
CCC[Si](OC)(OC)OC,outcome,[1],inactive
C=C1C[C@H]2[C@@H]3C=C(C)C4=CC(=O)CC[C@]4(C)[C@H]3CC[C@]2(C)[C@@]1(OC(C)=O)C(C)=O,AC50,[1],49.5 µM (active)
same,outcome,[2],inactive
same,outcome,[3],inactive
CCCC(CC)c1ccccc1 (stereo not drawn),outcome,[1],inactive
same,outcome,[2],inactive
same,outcome,[3],inactive
COC(=O)c1ccccc1C,outcome,[1],inactive
same,outcome,[2],inactive
same,outcome,[3],inactive
N#Cc1ccc(C(c2ccc(C#N)cc2)n2cncn2)cc1,outcome,[1],inactive
same,outcome,[2],inactive
same,outcome,[3],inactive
CCCCCC(=O)OCC,outcome,[1],inactive
same,outcome,[2],inactive
same,outcome,[3],inactive
CCCC=C(C=O)CC,outcome,[1],inactive
CC(C)COC(=O)CC(C(=O)OCC(C)C)S(=O)(=O)O (stereo not drawn),outcome,[1],inactive
same,outcome,[2],inactive
same,outcome,[3],inactive
C=C(C)C1CC=C(C)CC1 (stereo not drawn),outcome,[1],inactive
CN(C)Cc1cc(CN(C)C)c(O)c(CN(C)C)c1,outcome,[1],inactive
same,outcome,[2],inactive
same,outcome,[3],inactive
CCCCCCCCC(CO)CCCCCC (stereo not drawn),outcome,[1],inactive
same,outcome,[3],inactive
CCCCNS(=O)(=O)c1ccc(C)cc1,outcome,[1],inactive
same,outcome,[3],inactive
O=C(O)CCC(=O)O,outcome,[1],inactive
same,outcome,[3],inactive
C/C=C/C=C/CCCCCCCO,AC50,[1],5.06 µM (active)
same,outcome,[2],inactive
same,outcome,[3],inactive
CCC(C)(O)CCCC(C)C (stereo not drawn),outcome,[1],inactive
same,outcome,[3],inactive
O=c1c(O)c(-c2ccc(O)cc2O)oc2cc(O)cc(O)c12,outcome,[1],inactive
same,outcome,[3],inactive
C[Si]1(C)O[Si](C)(C)O[Si](C)(C)O[Si](C)(C)O[Si](C)(C)O1,outcome,[1],inactive
same,outcome,[3],inactive
CCOC(=O)C1=NOC(c2ccccc2)(c2ccccc2)C1,outcome,[1],inactive
same,outcome,[3],inactive
CCCCCCO,outcome,[1],inactive
same,outcome,[3],inactive
CCCCCCOc1ccc(N)cc1,outcome,[1],inactive
same,outcome,[3],inactive
Cc1c(C(=O)c2c[nH]n(C)c2=O)ccc(S(C)(=O)=O)c1C1=NOCC1,outcome,[1],inactive
same,outcome,[3],inactive
O=C(OCCc1ccccc1)c1ccccc1,outcome,[1],inactive
same,outcome,[3],inactive
N#Cc1ccc(C2CCCc3cncn32)cc1 (stereo not drawn),outcome,[1],inactive
same,outcome,[3],inactive
O=C(O)c1ccc2c(c1)C(=O)OC2=O,outcome,[1],inactive
same,outcome,[3],inactive
Oc1ccc(-c2ccccc2)c(Cl)c1,AC50,[1],69.5 µM (active)
same,outcome,[3],inactive
Fc1ccc(Br)cc1,outcome,[1],inactive
same,outcome,[3],inactive
CCCCC(CC)COC(=O)/C=C/c1ccc(OC)cc1 (stereo not drawn),outcome,[1],inactive
same,outcome,[3],inactive
O=C(OCc1ccccc1)c1ccc(O)cc1,AC50,[1],69.9 µM (active)
same,outcome,[2],inactive
same,outcome,[3],inactive
same,AC50,[4],36.8 µM (active)
same,AC50,[5],30.5 µM (active)
same,AC50,[6],13.5 µM (active)
same,outcome,[7],inactive
same,AC50,[8],36.9 µM (active)
same,AC50,[9],42.7 µM (active)
same,AC50,[10],50 µM (active)
same,AC50,[11],37.5 µM (active)
same,AC50,[12],24.6 µM (active)
CC(=O)c1ccccc1O,outcome,[1],inactive
same,outcome,[3],inactive
CCCCCCCCCCCCCCCCCCOS(=O)(=O)O,outcome,[1],inactive
same,outcome,[3],inactive
CCCCCCCCCC[N+](C)(CCCCCCCCCC)CCC[Si](OC)(OC)OC,AC50,[1],11.6 µM (active)
same,outcome,[3],inactive
CCCCCCCOC(=O)c1ccc(O)cc1,AC50,[1],90.7 µM (active)
same,outcome,[3],inactive
CCOC(=O)c1ccc(C)cc1,outcome,[1],inactive
same,outcome,[3],inactive
CCC1COC(=O)O1 (stereo not drawn),outcome,[1],inactive
same,outcome,[3],inactive
CN(C)c1ccc2nc3ccc(=[N+](C)C)cc-3sc2c1,AC50,[1],15.3 µM (active)
same,AC50,[2],31.1 µM (active)
same,outcome,[3],inactive
same,outcome,[4],inactive
same,outcome,[5],inactive
same,outcome,[6],inactive
same,outcome,[7],inactive
same,outcome,[8],inactive
same,AC50,[9],0.598 µM (active)
same,outcome,[10],inactive
same,outcome,[11],inactive
same,AC50,[12],0.617 µM (active)
O=C(Nc1ccccc1)c1cc(Cl)ccc1O,AC50,[1],16.1 µM (active)
same,outcome,[3],inactive
O=S(=O)(O)c1ccc(N=Nc2c(O)ccc3ccccc23)cc1,outcome,[1],inactive
same,outcome,[2],inactive
same,outcome,[3],inactive
